Each structure is given as a SMILES string. Records with an inconclusive call do not appear. Activity calls are given as the source filed them. Unless noted, the call rests on the fitted dose curve; in most records, active means well fitted inhibition curve with a large enough effect; inconclusive means small, poorly fitted or top-dose-only effect; inactive means no such curve, though single readings can be large or run the other way. Non-standard residues stand in square brackets, D forms with d. Residues, ends and D or L forms follow the SMILES beside them. *: point of attachment. Nva = CCC[C@H](N)C(=O)O; Cbz = O=C(OCc1ccccc1)*

Assay [1] in a line: High-throughput drug toxicity screening in the BPDCN cell line Gen2.2 (AID 1224824; call rule not given here;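 further: cells exposed to compounds for 48 h before reading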). Particulars: Gen2.2 BPDCN cells; at 45.8 µM (top of the series) unless noted. In short, it runs like this:
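Readout is ATP luminescence from Gen2.2 cells after two days of drug exposure in serum-containing medium at 37 °C. Values express percent activity, with vehicle defining full signal and 9.2 uM bortezomib defining zero.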

Assay [2] can be described thus: High-throughput drug toxicity screening in the BPDCN cell line Cal-1 (AID 1224825; call rule not given here). Particulars: Cal-1 BPDCN cell viability, qHTS; at 45.8 µM (top of the series) unless noted. The gist of the method: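 Cal-1 cells, 500 per well in phenol-red-free RPMI with 10% FBS, exposed to compounds for 48 hours at 37C, 5% CO2. Viability read by CellTiter-Glo luminescence; percent activity normalized to DMSO (100%) and 9.2 uM bortezomib final (0%).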
On the technique in general: In qHTS, concentration-response curves come from the screen itself.

The nature of assay [3]: qHTS assay for measurement of the activity of small molecule inhibitors on Zika virus induced Caspase-3 activity in human iPSC derived neural progenitor cells (hNPCs) (AID 1224857). Further: % of control where 0% means no effect; nearly all actives have a fitted effect of over 65% in size. The gist of the method:
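Human iPSC-derived neural progenitor cells pretreated 1 hr with compounds, then infected with Zika virus (2 FFU/cell) for 6 hours at 37 C. Caspase-3/7 measured by Caspase-Glo luminescence; % inhibition calculated from induction scaled to uninfected (0%) and infected (100%) wells.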

A short description of assay [4]: qHTS assay for measurement of the activity of small molecule inhibitors on Zika virus induced Caspase-3 activity in human astrocytoma cells (AID 1224859).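 Further: plate controls were ZIKV-infected untreated cells for no effect and uninfected cells for full effect.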 In short, it runs like this: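 SNB-19 astrocytoma cells, 250/well, pretreated 1 h with compounds, then Zika virus at 2 FFU/cell for 6 h at 37 C; Caspase-Glo 3/7 luminescence after 30 min; percent inhibition normalised to uninfected and infected controls.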

Assay [5] is described as follows: qHTS Screen of the MIPE 4.0 Collection Against Ewings Sarcoma (RDES) (AID 1259252). Further: nearly all actives have a fitted effect of over 35% in size. Further: potency means the concentration at half of the fitted maximal effect. The gist of the method:
(§1)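 Viability screen: 48 h incubation at 37C, 95% humidity, 5% CO2 with serially titrated compound, followed by CellTiter-Glo readout.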

The nature of assay [6]: qHTS Screen of the MIPE 4.0 Collection Against Ewings Sarcoma (TC71) (AID 1259253). Further: nearly all actives have a fitted effect of over 40% in size. Further: potency means the concentration at half of the fitted maximal effect. In short, it runs like this:
as §1

Assay [7] in a line: qHTS Screen of the MIPE 4.0 Collection Against Ewings Sarcoma (EW8) (AID 1259255). Further: nearly all actives have a fitted effect of over 35% in size. Further: potency means the concentration at half of the fitted maximal effect.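 On viability: 100% = DMSO-treated cells and 0% = medium-only wells without cells.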 The gist of the method:
as §1

Assay [8] can be described thus: qHTS Screen of the MIPE 4.0 Collection Against Ewings Sarcoma (TC32) (AID 1259256). Further: nearly all actives have a fitted effect of over 45% in size. Further: potency means the concentration at half of the fitted maximal effect. The gist of the method:
as §1

Assay [9] can be described thus: qHTS profiling of the MIPE4 collection as inhibitors of Plasmodium falciparum (DD2) proliferation (Rep 2) (AID 743346; call rule not given here). Particulars: P. falciparum Dd2 in erythrocytes, SYBR Green DNA, 72 h; at 28.5 µM (top of the series) unless noted. In short, it runs like this: (§2)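 Erythrocytes infected with P. falciparum (0.3% parasitemia, 2.5% hematocrit) incubated with compounds 72 h at 37 C, 5% CO2. Lysis with saponin/Triton buffer containing SYBR Green I, overnight at room temperature in the dark; DNA fluorescence (485/535 nm) normalised to 0.29 uM artemisinin and DMSO.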

A short description of assay [10]: qHTS profiling of the MIPE4 collection as inhibitors of Plasmodium falciparum (HB3) proliferation (AID 743347; call rule not given here;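 further: plate controls were DMSO vehicle wells for no effect and artemisinin wells for full effect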). Particulars: P. falciparum HB3 in erythrocytes, SYBR Green DNA, 72 h; at 28.5 µM (top of the series) unless noted. The gist of the method:
as §2

With `NC1=N[C@H]2[C@H](CS[C@H]2CCCCC(=O)O)N1`, the cell viability, % of control (lower = more cytotoxic) in assay [1] was determined as 175% [at 23.2 µM]. The viability (% of control) in assay [2] was determined as 126% [at 23.2 µM]. The Potency entry in [3], in assay [4], in [5], in assay [6] and in [7] was “inactive” throughout.

Take `CN[C@H](CC(C)C)C(=O)N[C@H]1C(=O)N[C@@H](CC(N)=O)C(=O)N[C@@H]2C(=O)N[C@H]3C(=O)N[C@H](C(=O)N[C@H](C(=O)O)c4cc(O)cc(O)c4-c4cc3ccc4O)[C@H](O)c3ccc(c(Cl)c3)Oc3cc2cc(c3O[C@@H]2O[C@H](CO)[C@@H](O)[C@H](O)[C@@H]2O[C@H]2C[C@](C)(N)[C@H](O)[C@H](C)O2)Oc2ccc(cc2Cl)[C@H]1O`: the cell viability, % of control (lower = more cytotoxic) in assay [1] came out at 160%. The viability (% of control) in assay [2] came out at 93.1%. Moreover, the Potency result in assay [3], in [4], in assay [5], in [6], in assay [7] and in [8] was “inactive” in each case.

In [9], `COc1ccc(Nc2cc(-c3cnc(N)nc3)nc(N3CCOCC3)n2)cn1` returned a parasite growth, % of control (lower = inhibition) of 27.1%. In [10], this compound showed a growth, % of control of 6.14%. In addition, the cell viability, % of control (lower = more cytotoxic) in [1] amounted to 28.9%. In [2], the viability (% of control) came out at 25.7%. Besides, the Potency result in [3] and in assay [4] was “inactive” each time. Moreover, the Potency in [5] was 5.9 µM (active); in assay [6], 14.8 µM (active); in assay [7] it was 11.8 µM (active); in assay [8] it was 5.26 µM (active).

`COC(=O)[C@H](CCCN=C(N)N)NS(=O)(=O)c1ccc(C)cc1`: the cell viability, % of control (lower = more cytotoxic) in assay [1] amounted to 94.4%. Besides, the viability (% of control) in assay [2] was determined as 104%. For the same compound, the Potency result in assay [3], in [4], in [5], in assay [6], in assay [7] and in assay [8] was “inactive” in each case.

For `CCC[C@@H](C=O)NC(=O)[C@H](CC(C)C)NC(=O)[C@H](CC(C)C)NC(=O)OCc1ccccc1` (Cbz-Leu-Leu-[Nva]-aldehyde), the parasite growth, % of control (lower = inhibition) in [9] is 7.93%. In addition, the growth, % of control in assay [10] worked out at 3.3%. Moreover, the cell viability, % of control (lower = more cytotoxic) in assay [1] is 10.9%. Moreover, the viability (% of control) in assay [2] is 7.12%. The Potency result in assay [3] and in [4] was “inactive” in each case. Further, the Potency is 1.18 µM (active) in assay [5], 1.32 µM (active) in assay [6], 0.743 µM (active) in assay [7] and 1.05 µM (active) in assay [8].

Take `COc1cc2c(Nc3ccc(Cl)c(Cl)c3F)ncnc2cc1OCC1C[C@@H]2CN(C)C[C@H]2C1`: the parasite growth, % of control (lower = inhibition) in assay [9] is 18.3%. The same compound returned a growth, % of control in [10] of 7.13%. In [1], the cell viability, % of control (lower = more cytotoxic) came to 2.56%. In addition, the viability (% of control) in assay [2] came to 2.8%. Also, the Potency result in [3] and in [4] was “inactive” throughout. Also, the Potency in [5] is 14.8 µM (active); in [6], 10.5 µM (active); in [7], 11.8 µM (active); in assay [8], 13.2 µM (active).

Consider `CC1=C(C(=O)Nc2cc3cn[nH]c3cc2F)C(c2ccc(Cl)cc2F)N=C(c2ccnc(Cl)c2)N1` (stereo not drawn), for which the parasite growth, % of control (lower = inhibition) in assay [9] is 21.1%. The same compound returned a growth, % of control in [10] of 10.9%. Moreover, the cell viability, % of control (lower = more cytotoxic) in [1] was determined as 4.15%. Further, in [2], the viability (% of control) worked out at 3.35%. Also, the Potency entry in assay [3] and in assay [4] was “inactive” throughout. Moreover, the Potency was 18.7 µM (active) in assay [5], 14.8 µM (active) in [6], 26.4 µM (active) in assay [7] and 16.6 µM (active) in assay [8].

In assay [9], `COC(=O)[C@@H]1[C@H]2C[C@@H]3c4[nH]c5ccccc5c4CCN3C[C@@H]2CC[C@@H]1O` gave a parasite growth, % of control (lower = inhibition) of 69.1%. Moreover, the growth, % of control in assay [10] came out at 66.3%. For the same compound, the cell viability, % of control (lower = more cytotoxic) in assay [1] was 24.1%. For the same compound, in [2], the viability (% of control) was 21.8%. Also, the Potency entry in [3], in assay [4], in assay [5], in assay [6], in assay [7] and in assay [8] was “inactive” throughout.

`CCN(C(=O)c1c(O)c2c(Cl)cccc2n(C)c1=O)c1ccccc1` had a parasite growth, % of control (lower = inhibition) in [9] of 78.3%. The compound further came in with a growth, % of control in assay [10] of 102%. Also, the cell viability, % of control (lower = more cytotoxic) in assay [1] came out at 112%. In addition, in assay [2], the viability (% of control) came out at 20.2%. Besides, the Potency result in [3], in assay [4], in assay [5], in assay [6], in assay [7] and in assay [8] was “inactive” each time.
